Sm TGR inh: qHTS Assay for the Inhibitors of Schistosoma Mansoni Peroxiredoxins | purified TGR, DTNB reduction, TNB absorbance 405 nm | Potency, µM (doses to about 114 µM), inactives show at the highest dose activity change, negative = inhibition, hits mostly inhibitors | 360,000 tested, 3% active; note: % is set by controls: 0 for no effect and ±100 for the full control effect; nearly all actives have a fitted effect of over 60% in size
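First, TGR (20 nM dispensed) and NADPH were mixed with compound. Second, a 15 min room-temperature incubation followed. Third, further NADPH and then DTNB were added to start the reaction. Finally, TNB absorbance was monitored kinetically.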
SARS PLpro yeast: qHTS of Yeast-based Assay for SARS-CoV PLP; Potency, µM (doses to about 32.9 µM), for inactives: at the highest dose activity, positive = growth rescue, most hits filed as activators; 330,000 tested, 0.19% active; S. cerevisiae expressing SARS-CoV PLpro, growth rescue; AID 485353, 2010; calls by dose curve; note: 0% is about no effect; nearly all actives have a fitted effect of over 55% in size
Pf growth 48h: Primary qHTS for delayed death inhibitors of the malarial parasite plastid, 48 hour incubation; AID 504832, 2011; 310,000 tested, 5.9% active; Potency, µM (top dose mostly 28.7 µM), inactives show top-dose activity change, negative = inhibition, usual class: inhibitors; P. falciparum luciferase growth in erythrocytes, 48 h; note: % is set by controls: 0 for no effect and ±100 for the full control effect
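Here the parasites carry a stable luciferase gene and grow inside erythrocytes in Albumax-based RPMI medium with compound for one erythrocytic cycle. Activity is scored as loss of luminescent signal.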
Pf growth 96h: Primary qHTS for delayed death inhibitors of the malarial parasite plastid, 96 hour incubation; P. falciparum luciferase reporter growth, 96 h; Potency, µM (top dose mostly 28.7 µM), without a hit: at the highest dose activity change, negative = inhibition, most hits filed as inhibitors; 320,000 tested, 6.9% active; AID 504834, 2011; note: % is set by controls: 0 for no effect and ±100 for the full control effect
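Luminescence readout: decreased luciferase signal marks inhibited growth of reporter-expressing P. falciparum in infected red cells (2% hematocrit, 0.05% parasitemia final), exposed to compound two generations (96 h, 37 C, 5% CO2).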
* hit, by the source's call; ? = inconclusive; nt = not tested or not shown; ! = a repeat was not active. Shown are actives, neighbours in structure and some others; about 12% of the full set was active somewhere. Unless noted, calls come from the whole dose curve; as a rule, active = well fitted curve in the direction sought with a large enough effect; inconclusive = small, poorly fitted or top-dose-only effect, or another doubt; inactive = no such curve, though single readings can be large; an effect the other way counts as inactive or inconclusive. Potency is the fitted concentration of half-maximal effect.

SMILES	Sm TGR inh	SARS PLpro yeast	Pf growth 48h	Pf growth 96h
Cc1cccc(Cn2c(=O)n(CC3CCC(C(=O)N4CCOCC4)CC3)c(=O)c3sccc32)c1 (stereo unspecified)	-4%	nt	nt	nt
O=C(OCc1cnc(Cl)s1)c1ccccc1Cl	1%	6%	-1%	1%
CCn1c(C(=O)NCc2ccccc2Br)cc2oc3ccccc3c21	-9%	nt	nt	nt
Cc1ccc(NC(=O)c2nnn(-c3cccc(C(F)(F)F)c3)c2N)cc1	-1%	2%	22%	12µM*
Cc1nc(-c2ccc(F)cc2)c(CC(=O)N(C)CC(=O)Nc2ccccc2C(F)(F)F)s1	0%	0%	-9%	-3%
Cc1ccc[n+](C(C)C(=O)Nc2ccc(C)c([N+](=O)[O-])c2)c1 (stereo unspecified)	-1%	1%	?	12µM*
COc1ccc(C)cc1NC(=O)Cn1c(=O)n(Cc2nc(C)no2)c(=O)c2ccccc21	6%	nt	nt	nt
CCOc1ccc(C(=O)NN2C(=O)C3C4C=CC(O4)C3C2=O)cc1 (stereo unspecified)	22µM*	-1%	31%	83%
COc1ccc(N2CCN(Cc3nc4c(c(=O)n(C)c(=O)n4C)n3C(C)C)CC2)cc1	14%	nt	nt	nt
O=C(Nc1cccc(-n2cnnn2)c1)C1CCCN(Cc2cccc(C(F)(F)F)c2)C1 (stereo unspecified)	-7%	-2%	15µM*	-24%
CC(=O)c1cccc(NC(=O)Nc2nnc(N3CCCC3)s2)c1	-12%	nt	nt	nt
Cc1cc(C#Cc2c(-c3ccccc3)n(C)c3ccccc23)ccc1F	?	-14%	?	5.9µM*
Cc1ccccc1NC1c2ccccc2C(=O)N1Cc1ccco1 (stereo unspecified)	20µM*	2%	nt	8.3µM*
O=C(COC(=O)c1nc(Cl)ccc1Cl)c1ccc[nH]1	5%	-1%	2%	51%
COc1ccc(NC(C)C(=O)Nc2ccc(C#N)cc2)cc1Cl (stereo unspecified)	0%	3%	nt	2.3µM*
Cc1ccc(S(=O)(=O)N(C)C)cc1NC(=O)CCNC(=O)c1ccco1	-14%	-1%	1%	0%
COc1ccc(C(=O)NC(Cn2ccnc2)C(C)(C)C)cc1OC1CCN(C(C)C)CC1 (stereo unspecified)	6%	1%	-6%	-56%
O=S(=O)(c1ccc(Cl)cc1)N1CCN(c2nc(-c3cccs3)nc3ccccc23)CC1	-3%	12%	3.7µM*	1.5µM*
COc1ccccc1CCc1nnc(CCC(=O)NCCOc2cccnc2)o1	4%	1%	-6%	12%
O=C(NCCCc1ccccc1)c1ccccc1	?	?	30%	9.3µM*
Oc1ccc(C2=NN(c3ccccc3)C(c3ccc(F)cc3)C2)cc1 (stereo unspecified)	10%	-12%	9.3µM*	?
CS(=O)(=O)N(CC(=O)Nc1ccccc1-c1ccccc1)c1ccccc1	9%	1%	-2%	?
O=c1c(Cc2ccc(Cl)cc2)c(O)ccn1Cc1ccccc1	1%	-2%	?	-14%
Cc1cn2c(=O)cc(COC(=O)c3ccc(NC(=O)C(C)Oc4ccccc4)cc3)nc2s1 (stereo unspecified)	5%	nt	nt	nt
COc1cccc(-c2nc(CS(=O)CC(=O)NC3CCCC3)c(C)o2)c1 (stereo unspecified)	?	14%	nt	-20%
SMILES	Sm TGR inh	SARS PLpro yeast	Pf growth 48h	Pf growth 96h
COc1ccc2cc(C(=O)NCc3ccco3)c(=O)oc2c1	-29%	2%	73%	13µM*
Cc1cccc(-n2c(SCc3cc(=O)n4ccsc4n3)nc3ccccc32)c1	2%	-19%	2.9µM*	4.1µM*
Cc1cc(C(C)(C)C)cc(C)c1C[n+]1ccc2ccccc2c1	-20%	0%	1.2µM*	1.3µM*
CCOc1cccc(CN2CCC(Oc3ccc(C(=O)NCc4ccccn4)cc3)CC2)c1	1%	5%	?	?
Cc1ccc(-n2nnnc2-c2cnc3ccc(Cl)cc3c2-c2ccccc2)cc1	18%	13%	?	?
COc1ccc(-c2ocnc2C(=O)Nc2ccc(N3CCOCC3)cc2N2CCOCC2)cc1OC	1%	-3%	8.3µM*	38%
COc1cc(C(=O)CCN2CCC(c3ccccc3)C2)cc(OC)c1OC (stereo unspecified)	0.28µM*	-23%	0%	11%
O=C1CC(=O)N(Cc2ccco2)C(=O)N1	?	-1%	-11%	-1%
CC1=CC(C)(C)N(C(=O)C(C)N2C(=O)c3ccccc3C2=O)c2c(C)cc(C)cc21 (stereo unspecified)	-6%	-12%	10µM*	nt
COc1cccc(/C=C(/C(=O)OCC(N)=O)c2ccccc2)c1	1%	-7%	-1%	13%
O=C(O)c1ccc(N(Cc2ccccc2)S(=O)(=O)c2ccccc2)cc1	8%	1%	-4%	9.3µM*!
Cc1cc(C)c(C)c(S(=O)(=O)NCc2ccc(C(=O)N3CCN(C)CC3)cc2)c1C	9%	13%	-42%	?
CCOC(=O)c1c(CSc2ccc(CC)cc2)oc2ccc(O)c(CN(C)C)c12	9%	11%	2.3µM*	11%
CCCOc1ccc(N2C(=O)CC(N3CCN(c4ccccc4F)CC3)C2=O)cc1 (stereo unspecified)	-34%	-8%	11%	22%
O=C(Nc1ccc(Cl)c(C(F)(F)F)c1)c1cc2nc(-c3ccc4c(c3)OCO4)cc(C(F)(F)F)n2n1	8%	nt	nt	nt
CN(CC(=O)Nc1ccc(S(=O)(=O)N2CCCC2)cc1)CC(=O)Nc1ccc(F)c(F)c1F	-7%	-1%	10µM*	?
COC(=O)c1cc(NC(=O)CC2C(=O)OCCN2Cc2ccccc2)cc(C(=O)OC)c1 (stereo unspecified)	-34%	nt	nt	nt
Cc1cccc(NC(=O)CSc2nnc(-c3cnccn3)n2Cc2ccco2)c1	?	0%	2%	138%
CCCCn1c(NC(=O)c2ccccc2)nc2ccccc21	0%	5%	?	4.7µM*
CC(C)(C)c1csc(NC(=O)c2ccccc2O)n1	-12%	-23%	-3%	17%
CNc1snc(C)c1C(=O)OC(C)C(=O)Nc1ccc(F)cc1 (stereo unspecified)	3%	13%	?	?
N#C/C(=C/c1ccc(N2CCCCC2)o1)c1cccc(F)c1	2.5µM*	-29%	nt	?
O=C(NCCCCc1ccccc1)C12CN(Cc3ccccc3)CC1C(c1ccc([N+](=O)[O-])cc1)=NO2 (stereo unspecified)	-1%	-3%	13µM*	?
COc1ccc(C(=O)C2CCCN(C(=O)CSC)C2)cc1OC (stereo unspecified)	-8%	-6%	19%	13µM*
CCCCC(O)(c1ccccc1)C(CN1CCOCC1)c1ccccc1 (stereo unspecified)	15%	-3%	?	27%
Cn1c(=O)[nH]c(=O)c2c1nc(N1CCc3ccccc3C1)n2CCSc1nc2ccccc2s1	-9%	8%	5.2µM*	57%
COc1cc(/C=C/C(O)=C/C(=O)/C=C/c2ccc(O)cc2)ccc1O	-28%	1%	12µM*	?
Cc1cc(=O)[nH]c(SCC(=O)Nc2ccc(Br)cc2)c1C#N	-4%	2%	nt	15µM*
Cc1cc(-c2ccc(C)c(S(=O)(=O)N3CCN(C(=O)c4ccco4)CC3)c2)on1	6%	8%	4%	?
